The source made the active and inactive calls. How the source made its calls: active means hit-call score of the fitted dose curve at least 0.9, where 1 is the maximum; inactive means score below 0.9.
Target: Transcription factor E2F1 (Homo sapiens) (UniProt Q01094)
Experiment: ATG_E2F_CIS: Attagene CIS-FACTORIAL HepG2 Assay for human E2F Transcription Factor 1 (AID 2282935)
Conditions: HepG2 Attagene cis-reporter, E2F reporter RNA transcripts; actives raise or lower the signal
Experimental: ATG_CIS is a cell-based, multiplexed-readout assay that uses HepG2, a human liver cell line, with measurements taken at 24 hours after chemical dosing in a 24-well plate.ATG_E2F_CIS is one of 52 assay component(s) measured or calculated from the ATG_CIS assay. It is designed to make measurements of mRNA induction, a form of inducible reporter, as detected with fluorescence intensity signals by Reverse transcription polymerase chain reaction (RT-PCR) and Capillary electrophoresis technology.Data from the assay component ATG_E2F_CIS was analyzed into 1 assay endpoint. This assay endpoint, ATG_E2F_CIS, was analyzed with bidirectional fitting relative to DMSO as the negative control and baseline of activity. Using a type of inducible reporter, measures of mRNA for gain or loss-of-signal activity can be used to understand the reporter gene at the transcription factor-level as they relate to the gene E2F1. Furthermore, this assay endpoint can be referred to as a primary readout, because this assay has produced multiple assay endpoints where this one serves a reporter gene function. To generalize the intended target to other relatable targets, this assay endpoint is annotated to the dna binding intended target family, where the subfamily is E2F transcription factor.
Human liver HepG2 cells are transiently transfected with multiple reporter transcription units (MRTUs) in 6-well plates using FuGene 6 reagent (Roche; 3 ml FuGene/1 mg DNA). The MRTU constructs are regulated by a cis-regulating element (promoter). […] A major difference between the CIS and TRANS system is that in CIS activities of endogenous TFs are measured, whereas the TRANS assay evaluates changes in activities of exogenous, chimeric NR-Gal4 proteins. […] At the end of 24 hour incubation, total RNA was isolated using TriZol reagent (Invitrogen). The isolated RNA is then reverse-transcribed using oligo(dT) primer and Mo-MLV reverse transcriptase (Invitrogen) with DNAse I (Ambion) treatment for 30 min. The one-tenth of the produced cDNA was amplified by PCR using Taq DNA polymerase (Invitrogen) and two reporter sequence-specific primers. The PCR products were fluorescently labeled by primer extension with 6-arboxyfluorescein (6-FAM) 5'-labeled reporter sequence-specific primer (2 min at 95 C, 20 s at 68 C and 10 min at 72 C) and these products were digested with 5U of HpaI (New England Biolabs) for 2h at 37 C. The fragments were purified using Qiaquick PCR columns (Qiagen), analyzed on an ABI 3130xL genetic analyzer (Applied Biosystems) with peak positions identified by using a set of X-rhodamine (ROX)-labeled MapMarker1000 molecular weight standards (BioVentures). The raw capillary electrophoresis data was processed using Attagraph software (Attagene).

Chain of Transcription factor E2F1 (Homo sapiens) (Q01094 whole entry, looked up): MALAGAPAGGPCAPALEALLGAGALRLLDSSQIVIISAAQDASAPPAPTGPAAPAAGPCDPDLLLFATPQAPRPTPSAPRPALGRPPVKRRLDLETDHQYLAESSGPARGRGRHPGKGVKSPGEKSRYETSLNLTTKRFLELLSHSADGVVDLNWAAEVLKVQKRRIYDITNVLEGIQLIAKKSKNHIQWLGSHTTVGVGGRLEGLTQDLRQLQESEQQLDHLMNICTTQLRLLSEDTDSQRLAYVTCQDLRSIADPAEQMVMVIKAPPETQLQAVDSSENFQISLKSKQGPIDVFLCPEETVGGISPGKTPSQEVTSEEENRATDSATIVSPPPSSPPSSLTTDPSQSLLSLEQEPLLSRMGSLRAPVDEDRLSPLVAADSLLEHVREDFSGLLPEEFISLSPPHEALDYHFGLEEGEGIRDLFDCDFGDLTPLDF

Structure (SMILES)	outcome
CC[C@H]1CC[C@H](NCc2cc3c(cc2OC)[C@H]2C[C@H]2C(=O)N3C)[C@H](c2ccccc2)N1	inactive
CC(C)CCCCCCOC(=O)c1ccc(C(=O)OCCCCCCC(C)C)c(C(=O)OCCCCCCC(C)C)c1	inactive
COC(=O)CC(=O)OC	inactive
C=CC(=C)CCC=C(C)C	inactive
COC(=O)c1ccccc1O	inactive
CCCN(C1CCN(C(=O)C2CCNCC2)CC1)[C@@H]1CCc2ccc(OC)cc2C1	inactive
CCOCCOCCOCCO	inactive
Nc1cccc(N)c1	inactive
O=C(NS(=O)(=O)/C=C/c1ccccc1)c1ccc(F)cc1Cl	inactive
CC1=CC(=O)CC(C)(C)C1	inactive
CC(C)=CCCC(C)=CC=O	inactive
CCCCC(CC)COC(=O)CCCCCCCCC(=O)OCC(CC)CCCC (stereo not given)	inactive
CC/C(=C\C(=N/O)C(N)=O)C(C)[N+](=O)[O-] (stereo not given)	inactive
CN(C)c1ccc(Cc2ccc(N(C)C)cc2)cc1	inactive
Cc1[nH]cnc1C[C@H]1CCc2c(C)c3ccccc3n2C1=O	inactive
On1ccccc1=S	inactive
CN(C)c1ccc(N=NS(=O)(=O)O)cc1	inactive
CCOc1cccc(-n2cc(C(=O)N3CCN(c4cc(C(=O)O)c5ccccc5c4)CC3)nc2-c2ccc(C)cc2)c1	inactive
O=c1[nH]c2ccc(S(=O)CCN3CCC(Cc4ccc(F)cc4)CC3)cc2o1 (stereo not given)	inactive
O=C(O)CCN(C1(C(=O)NO)CCCC1)S(=O)(=O)c1ccc(Oc2ccc(F)cc2)cc1	inactive

Structure (SMILES)	outcome
CC(C)CC(C)(O)C#CC(C)(O)CC(C)C (stereo not given)	inactive
O=C(O)c1cccc(Oc2ccccc2)c1	inactive
CC(C)(O)c1coc(S(=O)(=O)NC(=O)Nc2c3c(cc4c2CCC4)CCC3)c1	inactive
CC(C)=CCC/C(C)=C/CO	inactive
O=P(OC(CCl)CCl)(OC(CCl)CCl)OC(CCl)CCl	inactive
CCCCCCCCO	inactive
O=C(OC[C@H]1O[C@@H](OC(=O)c2cc(O)c(O)c(OC(=O)c3cc(O)c(O)c(O)c3)c2)[C@H](OC(=O)c2cc(O)c(O)c(OC(=O)c3cc(O)c(O)c(O)c3)c2)[C@@H](OC(=O)c2cc(O)c(O)c(OC(=O)c3cc(O)c(O)c(O)c3)c2)[C@@H]1OC(=O)c1cc(O)c(O)c(OC(=O)c2cc(O)c(O)c(O)c2)c1)c1cc(O)c(O)c(OC(=O)c2cc(O)c(O)c(O)c2)c1	inactive
COCCOCCOCCOC	inactive
C1N2CN3CN1CN(C2)C3	inactive
Nc1ccc(Nc2ccccc2)cc1	inactive
CCOC(=O)c1ccc(C2CCC(NC[C@H](O)COc3ccc(O)c(NS(C)(=O)=O)c3)CC2)cc1 (stereo not given in full)	inactive
CC(=O)OC[C@H]1O[C@@](COC(C)=O)(O[C@H]2O[C@H](COC(C)=O)[C@@H](OC(C)=O)[C@H](OC(C)=O)[C@H]2OC(C)=O)[C@@H](OC(C)=O)[C@@H]1OC(C)=O	inactive
CC1(C)C(=O)N(Br)C(=O)N1Br	inactive
Cc1c(-c2cccnc2)c2ccccc2n1CCCCC(=O)O	inactive
O=C(O)c1cc(N=Nc2ccc(S(=O)(=O)Nc3ccccn3)cc2)ccc1O	inactive
Cn1cnc([N+](=O)[O-])c1Sc1ncnc2nc[nH]c12	inactive
CC(C)CCCCCCCOC(=O)CCCCC(=O)OCCCCCCCC(C)C	inactive
Cn1c(=O)c2c(ncn2C)n(C)c1=O	inactive
C[C@](N)(Cc1ccc(O)c(O)c1)C(=O)O	inactive
CNS(=O)(=O)c1cc(C(=O)N2CCC(CCN3C4CCC3CC(n3c(C)nc5ccccc53)C4)(c3cccc(F)c3)CC2)c(Cl)cc1F (stereo not given)	inactive

— PubChem BioAssay (EPA / NIEHS)
